# The list is not random: actives were taken first. Their share in the collection is about 8.9%.
# KB-V1 MDR tox: kills drug-selected multidrug resistant KB-V1 cells; Potency, µM (doses to about 46.1 µM), actives largely listed as cytotoxic; 400,000 compounds, 3.4% hits; AID 1347076; KB-V1 MDR cells viability, CellTiter-Glo, 72 h; note: nearly all actives have a fitted effect of over 60% in size
#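 KB-V1 cells (P-gp-expressing MDR subline of KB-3-1) in phenol-red-free DMEM with 10% FBS were exposed to library compounds over a concentration series for 72 h at 37 degrees C. Viability read by CellTiter-Glo luminescence; concentration-effect curves fitted after normalization.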
# D3 ag: D3 dopamine receptor (human) agonism; P35462; D3R DiscoveRx beta-arrestin cells, luminescence, 90 min; max activation, %; 410,000 compounds, 0.58% hits; in the data active = max activation above about 30%
# Target sequence (P35462 whole entry, looked up): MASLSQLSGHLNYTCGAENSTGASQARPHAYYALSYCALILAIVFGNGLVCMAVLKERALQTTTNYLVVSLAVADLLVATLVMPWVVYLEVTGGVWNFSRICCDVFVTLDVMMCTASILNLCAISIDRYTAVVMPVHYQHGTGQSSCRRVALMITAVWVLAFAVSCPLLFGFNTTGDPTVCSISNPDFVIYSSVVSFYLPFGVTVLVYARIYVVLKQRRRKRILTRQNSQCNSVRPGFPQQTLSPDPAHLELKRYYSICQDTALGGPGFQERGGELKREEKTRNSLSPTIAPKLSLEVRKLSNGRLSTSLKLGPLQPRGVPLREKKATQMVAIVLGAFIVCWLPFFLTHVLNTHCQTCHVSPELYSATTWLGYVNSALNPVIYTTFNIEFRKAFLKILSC
#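 Cells at 1500/well, incubated overnight, then treated with pinned compounds (dopamine as control) for 90 min at 37 degrees C. DiscoveRx reagent added for 30 - 60 minutes at room temperature; luminescence read.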
# MCF10A rereplic: inducers of DNA re-replication in MCF 10A breast cells; MCF 10A DNA re-replication, Hoechst nuclear intensity, 48 h; 350,000 compounds, 2.9% hits; AID 624296; Potency, µM (series often up to 46.1 µM), hits mostly activators; note: nearly all actives have a fitted effect of over 50% in size
# KB-3-1 tox: KB-3-1 parental cell cytotoxicity | KB-3-1 viability, CellTiter-Glo ATP luminescence, 72 h | Potency, µM (titrated, usually from 46.1 µM), actives largely listed as cytotoxic | 400,000 compounds, 1.4% hits; note: nearly all actives have a fitted effect of over 60% in size
#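 Parental KB-3-1 viability, qHTS format: 72 h compound exposure, 37 °C; CellTiter-Glo; media-only wells and DMSO plates as controls; concentration-effect fits on corrected data.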
# DRD3 antagonist: D3 dopamine receptor (human) antagonism; max response, negative = inhibition, %; D3R cells, DiscoveRx beta-arrestin luminescence, antagonist mode; hits give low values; AID 652054; 360,000 compounds, 2.5% hits; P35462; in the data active = max response below about -50%; inconclusive = no clear call, values can overlap the other calls
#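 Cells expressing the human receptor were seeded at 1500 cells/well, incubated overnight at 37 degrees C in 5% CO2, then exposed to library compounds with dopamine controls for 90 minutes at 37 degrees C before luminescent detection.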
# SW480 rerep: induces DNA re-replication in SW480 colon adenocarcinoma cells; SW480 DNA re-replication, Hoechst DNA content imaging, 48 h; Potency, µM (doses to about 46.1 µM), most hits filed as activators; 340,000 compounds, 1.8% hits; AID 624297; note: nearly all actives have a fitted effect of over 55% in size
#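 Compounds, transferred as 23 nL by pin tool, were incubated with cells for 48 hr; DNA content per nucleus was then quantified by Hoechst staining and fluorescence plate imaging.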
# A number is an active result; n = inactive; u = inconclusive; x = no result given; ! = not active in a repeat. Unless noted, calls come from the whole dose curve; as a rule, active = well fitted curve in the direction sought with a large enough effect; inconclusive = small, poorly fitted or top-dose-only effect, or another doubt; inactive = no such curve, though single readings can be large; an effect the other way counts as inactive or inconclusive.
SMILES,KB-V1 MDR tox,D3 ag,MCF10A rereplic,KB-3-1 tox,DRD3 antagonist,SW480 rerep
O=C(NC1(C(F)(F)F)C(=O)Nc2c1c(=O)[nH]c(=O)n2-c1ccc(Cl)cc1)c1ccccc1F (centres undefined),x,n,x,x,x,x
Cc1ccccc1C(=O)N(Cc1ccc(N(C)C)cc1)Cc1ccco1,x,n,x,x,x,x
N[C@@H](C(=O)N[C@@H]1C(=O)N2C(C(=O)O)=C(CSc3cn[nH]n3)CS[C@H]12)c1ccc(O)cc1,x,n,x,x,x,x
CCc1nnc(NC(=O)C2CCN(c3nccc(C)n3)CC2)s1,16.4µM,n,n,n,n,n
COc1ccccc1/C=C/c1onc(C)c1S(=O)(=O)N1CCC(C(=O)N2CCC(C)CC2)CC1,n,n,x,n,x,x
Cn1c(=O)c2c(nc(NCc3ccco3)n2CC(O)COc2ccccc2)n(C)c1=O (centres undefined),2.59µM,n,n,u,n,n
O=C(Nn1c(SCc2ccc(F)cc2)nc2ccsc2c1=O)c1ccccc1,4.11µM,n,u,n,n,n
NC(=O)C[n+]1cccc(C(=O)Nc2ccccc2)c1,n,n,n,n,-67,n
OCCC1CN(Cc2ccsc2)CCN1C1CCCC1 (centres undefined),u,n,n,n,n,u
CCN(CC)C(=O)COn1c(SCC(=O)N(CC)CC)nc2ccccc2c1=O,16µM,n,n,n,n,n
COCCCNC(=O)c1cnn(-c2ccccc2Cl)c1C1CCN(C(=O)OC(C)(C)C)CC1,n,n,x,n,x,x
COc1ccc(CN2CCN(S(=O)(=O)c3ccccc3)CC2)c(OC)c1,18µM!,n,n,n,-70,n
CC(=O)N1CC(=O)N=C1SCC(=O)Nc1nc(-c2ccccc2)c(-c2ccccc2)s1,n,n,21µM,n,n,n
CCN1C(=O)[C@H]2[C@@H](c3ccc(-c4cccc(Cl)c4)c(OC)c3)N3CCCC[C@@]3(C(=O)OC)[C@H]2C1=O,21µM,n,n,n,n,n
COc1cc(/C=N/NC(=O)Cc2ccccc2)ccc1Oc1ccc([N+](=O)[O-])cc1[N+](=O)[O-],u,n,u,n,n,n
Cc1cc(C)c2c(N)c(C(=O)Nc3ccc(F)cc3)sc2n1,n,n,20.6µM,u,n,n
CCCC(=O)O[C@]1(C(=O)COC(=O)CC)CC[C@H]2[C@@H]3CCC4=CC(=O)CC[C@]4(C)[C@H]3[C@@H](O)C[C@@]21C,x,n,x,x,x,x
COc1cccc(-n2c(SCC(=O)Nc3cccc(C)c3)nc3c([nH]c4ccccc43)c2=O)c1,n,n,x,n,x,x
Cc1cccc(C)c1N(CC(=O)N1CCN(C)CC1)S(C)(=O)=O,n,n,n,n,-79,n
O=C(CSc1nc2ncccc2o1)Nc1ccc(Cl)cc1F,n,n,x,n,x,x
O=C(COc1ccc(C(=O)c2ccccc2)cc1)NC1CCCCC1,n,n,n,n,n,n
Cc1nc(/C=C/c2ccccc2)[nH]c(=O)c1-c1ccccc1,18µM,n,u,u,n,u
NCCC[C@H](N)C(=O)O,x,n,x,x,x,x
Cc1ccc(S(=O)(=O)c2cc3ccccc3oc2=Nc2ccc3c(c2)OCCO3)cc1,10.3µM,n,n,n,n,n
CC(C)c1ccc(CN(C(=O)C2COc3ccccc3O2)C2CCS(=O)(=O)C2)cc1 (centres undefined),u,n,n,n,n,n
SMILES,KB-V1 MDR tox,D3 ag,MCF10A rereplic,KB-3-1 tox,DRD3 antagonist,SW480 rerep
CCCn1c2ccccc2c2cnn(CC(=O)NCc3cc(OC)ccc3OC)c(=O)c21,n,n,x,n,x,x
CCOC(=O)N1CCC(NCCNC(=O)c2ccc(Cl)cc2)CC1,n,n,n,n,-74,n
Cc1ccc(S(=O)(=O)N(Cc2ccccc2)c2ccccc2C(=O)NCc2cccnc2)cc1,23µM,n,n,u,n,u
CCOC(=O)c1cccc(NC(=O)c2cn(-c3cccc(OC)c3)c(=O)c3ccccc23)c1,x,n,x,x,x,x
COc1cc(C(=O)Nc2ccc3oc(-c4cccnc4)nc3c2)cc(OC)c1OC,15µM,n,u,n,n,n
Cc1c(C(=O)OCC(=O)NCCN2C(=O)CSC2=O)oc2c1ccc1ccccc12,23.1µM,n,u,n,n,u
Cc1[nH]nc2nc(SCC(=O)NC3CCCCC3)n(-c3ccc(Br)cc3)c(=N)c12,n,n,11.6µM,u,u,u
CCSc1nc(-c2ccco2)ccc1C#N,n,n,n,n,-54.1,n
CCOc1ccc(NC(=O)c2cccc3ccccc23)cc1,5.8µM,n,n,u,n,u
N=c1c(C(=O)NC2CCCC2)cc2c(=O)n3ccccc3nc2n1Cc1ccccc1,n,n,u,n,n,u
O=S(=O)(c1ccc(N2CC=C(c3ccccc3)CC2)nc1)N1CCCC1,8.2µM,n,23µM,u,n,u
CC(=O)c1sc(NC(=O)CCS(=O)(=O)c2ccccc2)nc1C,n,n,2.91µM,u,n,4.61µM
NC[C@H]1O[C@H](O[C@H]2[C@H](O)[C@@H](O[C@H]3O[C@H](CO)[C@@H](O)[C@H](N)[C@H]3O)[C@H](N)C[C@@H]2N)[C@H](N)[C@@H](O)[C@@H]1O,x,n,x,x,x,x
Cc1cc(NS(=O)(=O)c2ccc3c(c2)CCC(=O)N3)ccc1Cl,n,x,x,n,x,x
CCC1CN(C(=O)N2CCC(C(=O)Nc3cc(C)ccc3C)CC2)c2ccccc2O1 (centres undefined),x,n,x,x,x,x
O=C(Nc1ccc2c(c1)OCO2)Nc1nnc(-c2ccncc2)s1,n,x,x,n,x,x
CCOc1ccc(C2NC(=O)C(C#N)=C(S)N2c2ccc(OC)cc2)cc1OC (centres undefined),n,n,n,n,-68.3,n
N=c1c(S(=O)(=O)c2ccc(Br)cc2)cc2c(=O)n3ccccc3nc2n1Cc1ccco1,n,n,u,n,u,n
Cn1c(-c2ccc3c(c2)OCO3)cnc1N,u,n,u,n,n,n
COc1ccc(OC)c(C2=CC(=O)C[C@H](c3ccc(F)cc3)C2)c1,n,n,x,n,n,x
Cc1ccc(-c2nnc(Nc3ccc(Br)cc3)c3ccccc23)cc1S(=O)(=O)NCC1CCCO1 (centres undefined),n,n,x,n,x,x
CCOC(=O)c1cnc2cc3c(cn2c1=O)CCCC3,u,n,n,u,n,n
Cc1cc(C(=O)NNc2ccccc2F)no1,n,n,9.2µM,n,n,n
CCOCCCNC(=O)c1cc(=O)n(Cc2cccc(C)c2)c2ccccc12,9.2µM,n,u,u,n,u
O=C(NCc1cccnc1)/C(=C\c1ccc(-c2ccc(Br)cc2)o1)S(=O)(=O)c1ccccc1,7.3µM,n,7.3µM,u,-89,15µM

# From PubChem BioAssay
